Assay results: the supplement of paper PMC6555819

Tests used:
Test in all cases: PBM binding z-score (relative to random genomic background probes); higher = stronger binding; sequences stand for … in GC…GCGATTGACAGCGTAGAATGAAGG
[1] = test system: FXR:RXRa (NR concentration 270 nM, RXRa partner concentration 90 nM)
Outline: (§1)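 Ligand-free nuclear receptor dimers were applied to custom Agilent 4×180K protein-binding microarrays whose double-stranded probes carried direct-repeat seeds, single-nucleotide variants, half-site ablations and random human genomic background sequences in 34-nt variable regions. Incubation lasted 1 h. Binding z-scores were computed against the random background probes from regression-normalized fluorescence.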

[2] = test system: LXRa:RXRa (NR concentration 270 nM, RXRa partner concentration 90 nM)
Outline: as §1

[3] = test system: LXRa homodimer (NR concentration 270 nM)
Outline: as §1

[4] = test system: LXRb:RXRa (NR concentration 270 nM, RXRa partner concentration 90 nM)
Outline: as §1

[5] = test system: LXRb homodimer (NR concentration 270 nM)
Outline: as §1

[6] = test system: PPARa:RXRa (NR concentration 270 nM, RXRa partner concentration 90 nM)
Outline: as §1

[7] = test system: PPARg:RXRa (NR concentration 180 nM, RXRa partner concentration 90 nM)
Outline: as §1

[8] = test system: PPARg:RXRa 270nM:90nM, anti-RXR (NR concentration 270 nM, RXRa partner concentration 90 nM)
Outline: as §1

[9] = test system: PPARg:RXRa 30nM:10nM, anti-RXR (NR concentration 30 nM, RXRa partner concentration 10 nM)
Outline: as §1

[10] = test system: PPARg:RXRa 90nM:30nM, anti-RXR (NR concentration 90 nM, RXRa partner concentration 30 nM)
Outline: as §1

[11] = test system: PPARg:RXRa DBDmut IVT, anti-RXR (DBD mutation: RXRa K156A/R161A, NR concentration 270 nM, RXRa partner concentration 90 nM)
Outline: as §1

[12] = test system: PPARg:RXRa IVT, anti-PPARg (NR concentration 270 nM, RXRa partner concentration 90 nM)
Outline: as §1

[13] = test system: PPARg DBDmut:RXRa IVT, anti-PPARg (DBD mutation: PPARg1 K132A/R137A, NR concentration 270 nM, RXRa partner concentration 90 nM)
Outline: as §1

[14] = test system: PPARg DBDmut IVT, anti-PPARg (DBD mutation: PPARg1 K132A/R137A, NR concentration 270 nM)
Outline: as §1

[15] = test system: PPARg homodimer (NR concentration 180 nM)
Outline: as §1

[16] = test system: PXR:RXRa (NR concentration 270 nM, RXRa partner concentration 90 nM)
Outline: as §1

[17] = test system: PXR homodimer (NR concentration 270 nM)
Outline: as §1

[18] = test system: RARa:RXR (NR concentration 270 nM, RXRa partner concentration 90 nM)
Outline: as §1

[19] = test system: RARa homodimer (NR concentration 270 nM)
Outline: as §1

[20] = test system: RARb:RXRa (NR concentration 270 nM, RXRa partner concentration 90 nM)
Outline: as §1

Sequence	PBM binding z-score [1]	PBM binding z-score [2]	PBM binding z-score [3]	PBM binding z-score [4]	PBM binding z-score [5]	PBM binding z-score [6]	PBM binding z-score [7]	PBM binding z-score [8]	PBM binding z-score [9]	PBM binding z-score [10]	PBM binding z-score [11]	PBM binding z-score [12]	PBM binding z-score [13]	PBM binding z-score [14]	PBM binding z-score [15]	PBM binding z-score [16]	PBM binding z-score [17]	PBM binding z-score [18]	PBM binding z-score [19]	PBM binding z-score [20]
CAAACTAGGTAAAGAGGTCAAAGTCCGCTTCCCG	4.77	5.01	4.55	4.65	1.08	5.7	6.6	6.92	5.17	7.2	6.78	6.91	3.48	1.44	5.18	5.5	2.02	6.1	1.43	3.95
ATCTCTAGGTAACCAAGTTCCGTGAATGCCGAAC	-0.0612	0.165	0.165	0.157	0.617	0.45	0.308	0.331	-0.073	0.181	3.6	2.9	0.664	0.557	0.453	0.03	0.0548	0.264	0.19	0.435
CCAGACAGGTGCGAAGGTAACTCAGCCTCGATTA	-0.321	-0.36	-0.34	-0.424	-0.755	-0.406	0.0695	-0.0964	-0.987	-0.523	-0.128	-0.749	-1.66	-1.77	-0.207	-0.494	-0.385	-0.323	0.0972	-0.199
CCTACTGGGCCACGAAACGTCATTGATTCAGTGA	-0.574	-0.675	-0.582	-0.896	-0.886	0.486	1.59	1.19	-0.214	0.157	5.46	4.94	0.954	0.628	-0.288	-0.903	-0.805	-0.908	-0.363	0.0906
AACTCTAGGTAAAGATAGTTCAGTGAATGCAAAT	0.28	3.96	0.498	0.633	-0.176	0.465	0.601	0.353	0.0247	0.245	2.43	1.47	1.03	0.24	0.547	0.755	0.513	0.462	0.929	0.576
CCCACTGGGCCAAAAAGGTCATTGATGCCGATAA	3.49	4.24	3.22	4.01	0.236	4.45	3.06	4.19	1.38	3.23	2.99	4.17	-1.05	-0.939	3.72	4.91	4.6	5.4	1.88	4.02
CCGAGTAGGTTATTGGGCATTCAGGCAACGGTGA	0.0641	0.327	0.00288	-0.0396	-0.644	0.768	1.19	2.31	0.262	1.6	3.85	2.72	-1.32	-0.589	0.636	-0.415	-0.545	-0.107	-0.0218	0.472
TCGAGTAGGTTACCATTGGGGCATTCAGCTTTCT	0.101	1.68	-0.373	0.964	-0.492	0.792	0.0586	1.23	0.995	1.17	3.26	2.88	-0.0492	-0.763	-0.00669	0.0838	-0.677	0.409	-0.577	0.817
CGGCCAAGGTCAGCAGGTCAGTGAAAGCGACGTG	5.72	3.58	-0.0772	2.9	-0.899	4.86	4.33	4.32	0.918	2.85	3.06	3.74	-0.746	-1.2	2.33	3.48	0.241	4.37	0.145	5.34
TCATATAGGTAAACGTGAAAGTCGAACGATATGA	0.211	0.332	-0.204	0.164	0.105	1.33	1.44	2.44	3.42	2.86	3.9	2.6	1.4	1.61	0.529	0.122	0.576	0.437	0.345	0.3
ACAGGCAGGTGATGAAGGTAACTCAGGCTATCAT	-0.308	-0.138	-0.317	-0.214	-0.617	-0.126	0.575	-0.133	0.158	-0.0613	0.0324	0.0841	0.243	-0.423	-0.139	-0.235	0.0904	-0.0555	0.0189	0.121
CGTCAAATTTCAAGGTAACGTAACAGAAAGCAGC	0.0505	-0.0464	0.101	0.163	-0.042	0.466	0.489	-0.149	0.0887	-0.0536	-0.147	0.739	1.23	0.951	0.422	0.33	-0.166	0.634	0.311	0.427
CCAGACAGGTGGAAGGTAACTCAGTCTGGTACGC	-0.299	-0.335	-0.385	-0.402	-0.752	0.13	0.719	1.5	-0.203	0.663	-0.367	-0.196	-1.35	-1.42	0.35	-0.242	-0.0179	-0.223	0.246	-0.313
TCTCGGAGGGCACGAAGGTCAGAGCTTTCCAGAG	1.96	2.22	0.0808	1.7	-1.18	2.96	1.3	2.4	1.73	1.99	1.9	2.51	-0.633	-1.03	1.08	3.25	2.26	2.88	-0.387	3.92
CCTGGGAGGACAGAAGGTCAGAGCTGTCCGCTTT	1.53	1.86	0.303	1.01	-0.655	2	-0.0173	1.11	-0.659	0.29	-0.504	0.212	-1.2	-1.6	1.81	1.65	-0.162	2.16	0.121	3.35
CGAACGCGGGCATGAGTTGATAGCAAATGCCGAT	-0.653	-0.715	-0.461	-0.883	-1.24	-0.441	0.36	-0.484	-0.861	-0.633	-0.0191	-0.364	-0.145	-0.957	-0.435	-0.69	-0.265	-0.878	-0.807	-0.0245
AGAACGAGGGCAATGAGTTGACAGCACGGGTGGC	0.329	0.24	-0.349	-0.388	-0.581	1.24	1.38	0.8	0.0302	0.423	3.68	2.54	0.168	0.4	-0.106	1.19	2.68	0.713	-0.225	2.12
TCGAGCAGGCCAGAGGGTCACTCAAGAGGTACGG	0.628	0.741	-0.581	1.11	-1.33	2.24	1.04	1.6	0.223	1.31	-0.0196	0.342	-0.384	-1.69	0.386	1.76	-0.594	2.13	-0.84	2.19
